VCAM1 TNFa pot – potentiators of TNFa-induced VCAM1 expression, primary screen, imaging, HUVEC, TNFa stimulus, immunofluorescence; HUVEC TNFa-stimulated VCAM-1 immunofluorescence, high-content imaging; scaled per plate to unstimulated/TNFa-only wells; activation, % at 2 µM; 0.19% of 93,000 active; AID 808, 2007;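 active = activation above the screen mean plus 3 SD, with well images confirming the hit on visual review, cut at about 28% in these data, passing the limit was not always enough; inconclusive = activation above that limit but images do not confirm it; inactive = activation not above that limit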;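 note: signal is the number of cytoplasmic VCAM-1 stained grains per positive cell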
VCAM1 pot conf – potentiators of TNFa-induced VCAM1 expression, confirmation, imaging, HUVEC, triplicate retest | AID 1034, 2008 | shares compounds with VCAM1 TNFa pot | activation, % at 2 µM | HUVEC TNFa-stimulated VCAM-1 immunofluorescence imaging | 230 tested, under 10 active;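 active = activation above 30% in triplicate retests at 2 µM, then confirmed by visual review of the well images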
A number is an active result; – = inactive; ? = inconclusive. Shown is part of a subset that was picked to be rich in hits.

SMILES	VCAM1 TNFa pot	others
COc1ccc2c(c1OC)C(=O)OC2CC(=O)c1ccc2c(c1)OCO2 (configuration not stated)	–
CCOC(=O)Cc1csc(NC(=O)c2ccc(C)o2)n1	–
Cc1cc(C)c(C#N)c(=N)o1	–
CCOC(=O)C1CN(S(=O)(=O)c2ccc(OC)cc2)c2cc(CC(=O)OC)ccc2O1 (configuration not stated)	–
CC(C)NC1CS(=O)(=O)CC1O (configuration not stated)	–
CCc1ccc(C(=O)COC(=O)c2cccc(N3C(=O)c4c(C)nc5ccccc5c4C3=O)c2)cc1	–
Nc1ccc(Oc2ccc3nc(-c4ccccc4)c(-c4ccc([N+](=O)[O-])cc4)nc3c2)cc1	–
O=C(CN1C(=O)NC2(CCCCCCC2)C1=O)NCc1ccc2c(c1)OCO2	51.2	VCAM1 pot conf=–
CCOC(=O)Cc1csc(SCC(=O)/C(C#N)=C(\C)N)n1	–
CCOC(=O)C1CCCN(c2ncnc3c2cnn3-c2ccc(Cl)cc2)C1 (configuration not stated)	39.7	VCAM1 pot conf=–
Cc1ccc(S(=O)(=O)NC(C)(C)CSc2nnc(N)s2)cc1	–
CCCn1nnnc1NC(=O)c1cccs1	–
Cc1cc(OCC(=O)NCc2nc(-c3ccccc3)no2)c(C)cc1Br	–
O=C(Cn1cnc([N+](=O)[O-])c1)Nc1cc(Oc2ccc(Cl)cc2Cl)cc([N+](=O)[O-])c1	–
CCOc1ccc(C(=O)C2CCN(CC(=O)Nc3ccccc3N3CCOCC3)CC2)cc1	–
CCN(CC)S(=O)(=O)c1ccc(NC(=O)C(C)N(c2ccccc2)S(C)(=O)=O)cc1 (configuration not stated)	–
CC1C(=O)CC(c2ccccc2)NC1c1ccccc1 (configuration not stated)	–
COc1ccc(C2=CC(=O)OC3(CCCCC3)O2)cc1	–
CC(C)(C)c1ccc(OCC(=O)N2CCN(C=O)CC2)cc1	68.9	VCAM1 pot conf=–
O=c1c(Cl)c(NCCO)ncn1-c1ccccc1	–
CCOC(=O)C1=NN(c2ccccc2C)C2=NC(C)=C(C(=O)OC)C(c3cccs3)N12 (configuration not stated)	–
Cc1ccc(/C=C2/SC(=S)N(CC(=O)Nc3ncc(Cc4ccc(C)cc4)s3)C2=O)cc1	–
O=C(Cn1c(=O)sc2ccccc21)Nc1ccc(S(=O)(=O)N2CCCCC2)cc1	–
CCOC(=O)C(NC(=O)c1ccccc1)(Nc1nnc(C)s1)C(F)(F)F (configuration not stated)	–
O=C1CC(c2ccccc2)Cc2nc3ncnn3cc21 (configuration not stated)	–
SMILES	VCAM1 TNFa pot	others
COC1(c2ccccc2)NC(=S)NN=C1c1ccccc1 (configuration not stated)	–
CCOC(=O)CNC(=O)CSc1nc2sc(C)c(C)c2c(=O)n1C	–
O=C(CN1C(=O)c2ccccc2C1=O)Nc1ccc(-c2nc3ccccc3o2)cc1	–
COc1cc(NS(=O)(=O)c2ccc(NC(=O)COc3ccc(C)cc3)cc2)nc(OC)n1	–
COc1ccc(-n2ccnc2SCC(=O)Nc2ccccc2)cc1	80.8	VCAM1 pot conf=–
CCC(=O)Nc1ccc(-c2nn3c(C)nnc3s2)cc1C	–
COC(=O)c1cc(OC)c(OCc2cc(C(=O)OC)oc2C)c(OC)c1	53.0	VCAM1 pot conf=–
CCCN1CCN(S(=O)(=O)c2ccc(OC)c(Br)c2)CC1	–
Cc1ccc(S(=O)(=O)NCCCNC(=O)c2ccccc2)cc1	–
Cc1cccc(C(=O)Nc2ccccc2C(=O)OCc2c(C)noc2C)c1	–
CC(C)CNC(=S)NNC(=O)c1ccco1	–
CCOc1ccccc1NC(=O)C1CC2CCCC(C1)C2=O (configuration not stated)	–
S=C(Nc1ccccc1)Nc1cc(Cl)ccc1Oc1ccccc1	–
Cn1c(SCC(=O)NC2CCCCC2)nnc1-c1cccc(N)c1	–
COc1cccc(/C=N/NC(=O)CC(=O)NCCc2ccc(OC)c(OC)c2)c1	–
COc1ccc(S(=O)(=O)N2CCC(C(=O)Nc3ccc(OC)c(OC)c3)CC2)cc1C	–
COC(=O)c1c(NC(=O)CSc2nnc(-c3cccnc3)n2Cc2ccco2)sc(C)c1C	–
Cc1ccc(-c2csc3n[nH]c(=S)n23)cc1	–
O=C(CSc1cccc2cccnc12)OCC(=O)c1ccccc1	–
O=C(NC(=S)N(Cc1ccccc1)Cc1ccccc1)c1ccccc1F	–
COc1ccc(S(=O)(=O)Nc2nc3n(n2)C(c2ccc(Cl)cc2)CC(=O)N3)cc1 (configuration not stated)	–
Clc1cccc(OCCn2cncn2)c1Cl	?	VCAM1 pot conf=–
COc1cc(C(=O)COC(=O)CNC(=O)C2CCCCC2)cc(OC)c1OC	–
CCOC(=O)c1ccc(Nc2c(CC)c(C)nc3ncnn23)cc1	?	VCAM1 pot conf=–
O=CN(Cc1ccco1)C1(C(=O)NC2CCCCC2)CCCCC1	37	VCAM1 pot conf=–
SMILES	VCAM1 TNFa pot	others
Cc1cc(=O)oc2ccc(OCC(=O)N3CCC(C)CC3)cc12	–
Cc1ccc(N2CN=c3s/c(=C\c4cccnc4)c(=O)n3C2)cc1	98.3	VCAM1 pot conf=–
CCOCCCN1CC(C(=O)NCCc2ccc(C)cc2)CC1=O (configuration not stated)	–
CCCc1nnc(SCC(=O)O)n1/N=C/c1ccc2c(c1)OCO2	–
CCOC(=O)c1ccc(NC(=O)Nc2ccc(S(N)(=O)=O)cc2)cc1	–
CCOc1ccc(-c2nnn(CC(=O)NCc3ccc4c(c3)OCO4)n2)cc1	–
CCCCS/C(=C(/C#N)C(N)=O)c1cc2c([nH]1)CCCC2	–
CCOC(=O)C1CCN(C(=O)C2CCN(c3nc4ccc(OC)cc4s3)CC2)CC1	114	VCAM1 pot conf=–
C=CCNc1nc(Nc2ccc(OC)cc2)nc(OCC)n1	–
O=C(Oc1ccc2ccccc2c1)c1ccccc1	–
Cn1c(Cn2nnc3ccccc32)nnc1SCC(=O)N1CCc2ccccc21	–
Cc1c(NC(=O)C(C)Sc2n[nH]c(N)n2)c(=O)n(-c2ccccc2)n1C (configuration not stated)	–
CCOCC(=O)Nc1nnc(C2CCCCC2)s1	–
Cc1ccc(S(=O)(=O)NC(=O)Nc2cc(C)ccc2F)cc1	–
O=C(Nc1ccc2nsnc2c1)c1ccc2c(c1)OCO2	–
CSc1cccc(NC(=O)c2c(Cl)cnn2C)c1	–
COc1cccc(NC(=O)CSc2nc(N)cc(N)n2)c1	–
N#C/C(=C\c1ccccc1Cl)C(=O)NC(=O)Oc1ccccc1	–
CCOC(=O)C1CCN(c2c(NCCCN(CC)c3ccccc3)c(=O)c2=O)CC1	–
Cn1nc(-c2ccc(C(=O)N3CCN(c4ccccc4)CC3)cc2)c2ccccc2c1=O	–
O=C(CSc1nnc(COc2ccccc2)n1Cc1ccco1)Nc1ccc2c(c1)OCCO2	–
COc1ccc(C(=O)NCC(C)(C)SCc2c(C)cc(C)cc2C)cc1	–
O=C(CCCOc1ccccc1)Nc1ccc2c(c1)OCCO2	–
CCN(c1ccccc1)S(=O)(=O)c1ccc(F)cc1C	–
COc1ccc(C(=S)N2CCN(C)CC2)cc1Br	38	VCAM1 pot conf=–
O=C(NCC1COc2ccccc2O1)C1CCN(S(=O)(=O)c2cccc3nsnc23)CC1 (configuration not stated)	–
COc1ccc(C(=O)N[C@H](C(=O)NCC2CCCCC2)C(C)C)cc1	–

From PubChem
